The test system of experiment [1] is T1, RSK1(Kin.Dom.2-C-terminal).
T1 construct: gene RPS6KA1

Experiment [2] concerns T2, RSK4(Kin.Dom.2-C-terminal).
T2 construct: gene RPS6KA6
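Further: kd values determined as follow-up on hits from a single-replicate KINOMEscan panel screen.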

On to `C[C@@H](Oc1cc(-n2cnc3ccc(NC(=O)NC(C)(C)C)cc32)sc1C(N)=O)c1ccccc1Cl` [GSK346294], for which the equilibrium dissociation constant (Kd) is 77 nM in the experiment on PLK2 and 150 nM in the experiment with PLK3.

Regarding `COc1ccc(COc2cc(-n3cnc4ccccc43)sc2C(N)=O)cc1` [GSK1024304], the figures for the Kd in the experiment on PLK2, with PLK3 and with RIOK2 were 250 nM, 380 nM and 76 nM, respectively.

Take `Fc1ccc(-c2ncn(CCCN3CCOCC3)c2-c2ccccn2)cc1` [SB-211742]: the Kd in the experiment with PRKCI was > 10000 nM.

`Cc1cccc(-c2nc(Nc3ccc4ncsc4c3)c3ccccc3n2)n1` [GW867588]: the Kd in the experiment on PRKD1 was found to be 16 nM; in the experiment on PRKD2, 22 nM.

On to `Cc1nnc(-c2ccc3occ(-c4ccc(C(C)O)cc4)c3c2)o1` (stereo not shown), for which the Kd with RAF1 is > 10000 nM.

With `O=c1cc(N2CCOCC2)nc2n(Cc3cccc4ccccc34)ccn12` [GSK2333389], the Kd in the experiment with RET was > 10000 nM.

`c1ccc(-c2cc(-c3c[nH]nc3-c3ccccn3)ccn2)cc1` [GW576604] showed a Kd in the experiment with RIPK2 of 7600 nM.

Consider `CNc1ncnc2[nH]ncc12` [SKF-18355], for which the Kd came to 380 nM with ROCK1 and 330 nM in the experiment on ROCK2.

On to `CCCCCc1nc2c(N)ncnc2n1CCCCC` [SKF-97255], for which the Kd in the experiment with ROCK1 amounted to 280 nM.

Take `CC(C)(C)n1cnc2c(N)ncnc21` [SKF-97359]: the Kd (in experiment [1]; with SgK110) was > 10000 nM in each case.

Take `CN1c2ccc(NCc3ccc(F)cc3)cc2-c2c(cnn2C)S1(=O)=O`: in [2], the dissociation constant Kd was > 10000 nM.

For `CN1c2ccc(CNc3ccc(F)cc3)cc2-c2c(cnn2C)S1(=O)=O`, the dissociation constant Kd in the experiment on SGK2 is > 10000 nM.

Regarding `CSc1ccc(-c2cc3ncnc(SCC(=O)O)c3s2)cc1`, the Kd with SRPK2 was > 10000 nM.

Consider `COc1ccc(Nc2nccc(N3CCC(NC(=O)Nc4cc(C)ccc4C)C3)n2)cc1` (stereo not shown) [GSK1379741], for which, in the experiment on STK36, the affinity, expressed as Kd, was 1600 nM.

`Cn1ccc2ncnc(Oc3ccc(NC(=O)Nc4ccncc4)c(Cl)c3)c21`: in the experiment on STK39, the Kd is > 10000 nM.

For `O=C(NCCNc1ccnc(Nc2ccc(F)cc2)n1)c1cc2ccccc2s1` [GSK1379874], the Kd in the experiment with TESK1 is > 10000 nM.

Broadly, the Kd is the equilibrium constant for the complex coming apart. The low end stands for higher affinity, the high end for lower affinity.

(Values after publication PMC5540273 (PLoS ONE, 2017).)
